This note sets out measurements from PubChem BioAssay (EPA / NIEHS).

Activity calls are given as the source filed them. How the source made its calls: active means hit-call score of the fitted dose curve at least 0.9, where 1 is the maximum; inactive means score below 0.9.

Read-out in assay [1]: Fatty acid synthase (Homo sapiens) (UniProt P49327)
Nature of the assay: LTEA_HepaRG_FASN: Life Technologies and Expression Analysis (LTEA) Assay for Fatty Acid Synthase (FASN) using HepaRG (AID 2283448). The conditions noted are these: mRNA level, 48 h; actives raise or lower the signal. The method, boiled down:
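In human HepaRG cultures, 48 h chemical exposure (up to 100 uM, 0.5% DMSO) preceded TaqMan qRT-PCR of FASN.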

Read-out in assay [2]: Cyclin Dependent Kinase Inhibitor 1A (CDKN1A), CDKN1A (gene 1026)
Nature of the assay: LTEA_HepaRG_CDKN1A: Life Technologies and Expression Analysis (LTEA) Assay for Cyclin Dependent Kinase Inhibitor 1A (CDKN1A) using HepaRG (AID 2283450). The conditions noted are these: mRNA level, 48 h; actives raise or lower the signal. The method, boiled down:
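Cryopreserved HepaRG cells were plated and cultured 48 h, then switched to serum-free induction medium. Chemicals (eight half-log concentrations, top 100 uM, 0.5% DMSO) were applied for 48 h. Lysates underwent qRT-PCR for CDKN1A with housekeeping normalization.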

Read-out in assay [3]: Cyclin D1 (CCND1), CCND1 (gene 595)
The assay can be described thus: LTEA_HepaRG_CCND1: Life Technologies and Expression Analysis (LTEA) Assay for Cyclin D1 (CCND1) using HepaRG (AID 2283451). The conditions noted are these: mRNA level, 48 h; actives raise or lower the signal. In short, it runs like this:
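Human liver HepaRG line; 48 h dosing, 8 conc. ≤100 uM, 0.5% DMSO; TaqMan qRT-PCR mRNA, 3 housekeeping genes; bidirectional curve fit vs DMSO.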

Read-out in assay [4]: catalase (CAT), CAT (gene 847)
Nature of the assay: LTEA_HepaRG_CAT: Life Technologies and Expression Analysis (LTEA) Assay for catalase (CAT) using HepaRG (AID 2283452). The conditions noted are these: mRNA level, 48 h; actives raise or lower the signal. In short, it runs like this:
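Expression of CAT was quantified by TaqMan qRT-PCR with ACTB/GAPDH/POLR2A normalization after 48 h chemical exposure of HepaRG. Eight-point half-log series, top 100 uM, in 0.5% DMSO; gain or loss fitted against vehicle.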

Read-out in assay [5]: flavin-containing dimethylaniline monooxygenases 3 (FMO3), FMO3 (gene 2328)
Nature of the assay: LTEA_HepaRG_FMO3: Life Technologies and Expression Analysis (LTEA) Assay for flavin-containing dimethylaniline monooxygenases 3 (FMO3) using HepaRG (AID 2283453). The conditions noted are these: mRNA level, 48 h; actives raise or lower the signal. In short, it runs like this:
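Eight-point concentration-response in serum-free HepaRG cultures (top 100 uM, 0.5% DMSO, 48 h). Read-out: FMO3 mRNA level normalized to three endogenous control genes, fitted bidirectionally versus vehicle.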

Read-out in assay [6]: Cytochrome P450 (CYP1A1), CYP1A1 (gene 1543)
The assay can be described thus: LTEA_HepaRG_CYP1A1: Life Technologies and Expression Analysis (LTEA) Assay for Cytochrome P450 (CYP1A1) using HepaRG (AID 2283454). To be noted: mRNA level, 48 h; actives raise or lower the signal. In short, it runs like this: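 Induction of CYP1A1 mRNA in a human hepatic cell line was measured 48 h after dosing, with 1 mM phenobarbital as induction positive control and 0.5% DMSO vehicle as baseline for bidirectional curve fitting.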

Read-out in assay [7]: CFLAR gene, CFLAR (gene 8837)
Nature of the assay: LTEA_HepaRG_CFLAR: Life Technologies and Expression Analysis (LTEA) Assay for CFLAR gene using HepaRG (AID 2283455). To be noted: mRNA level, 48 h; actives raise or lower the signal. In short, it runs like this:
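Transcript level by qRT-PCR (normalized to ACTB, GAPDH and POLR2A) after 48 h chemical exposure of HepaRG cells, top concentration 100 uM with half-log steps, 0.5% DMSO vehicle, duplicates; fitted bidirectionally against DMSO baseline.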

Read-out in assay [8]: Forkhead box O1 (FOXO1), FOXO1 (gene 2308)
The assay can be described thus: LTEA_HepaRG_FOXO1: Life Technologies and Expression Analysis (LTEA) Assay for Forkhead box O1 (FOXO1) using HepaRG (AID 2283456). To be noted: mRNA level, 48 h; actives raise or lower the signal. In short, it runs like this: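 FOXO1 transcript quantified by qRT-PCR after 48 h chemical exposure (top 100 uM, half-log steps, 0.5% DMSO) of HepaRG cells, housekeeping-normalized (ACTB/GAPDH/POLR2A). Changes fitted in both directions relative to vehicle.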

Read-out in assay [9]: growth arrest and DNA damage 45 (GADD45A), GADD45A (gene 1647)
Nature of the assay: LTEA_HepaRG_GADD45A: Life Technologies and Expression Analysis (LTEA) Assay for growth arrest and DNA damage 45 (GADD45A) using HepaRG (AID 2283458). To be noted: mRNA level, 48 h; actives raise or lower the signal. In short, it runs like this:
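Eight-point concentration-response in HepaRG cells: 48 h chemical exposure, 0.5% DMSO vehicle, top dose 100 uM. Normalized qRT-PCR mRNA readout with bidirectional fitting relative to DMSO.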

Read-out in assay [10]: Forkhead box O3 (FOXO3), FOXO3 (gene 2309)
The assay can be described thus: LTEA_HepaRG_FOXO3: Life Technologies and Expression Analysis (LTEA) Assay for Forkhead box O3 (FOXO3) using HepaRG (AID 2283459). The conditions noted are these: mRNA level, 48 h; actives raise or lower the signal. The method, boiled down:
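FOXO3 transcript measured by qRT-PCR (normalized to ACTB, GAPDH, POLR2A) after 48 h exposure of HepaRG cells in serum-free induction medium. Duplicates, eight half-log concentrations up to 100 uM, 0.5% DMSO; gain or loss fitted against DMSO.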

Read-out in assay [11]: ABC Transporter (ABCB1), ABCB1 (gene 5243)
The assay can be described thus: LTEA_HepaRG_ABCB1: Life Technologies and Expression Analysis (LTEA) Assay for ABC Transporter (ABCB1) using HepaRG (AID 2283460). To be noted: mRNA level, 48 h; actives raise or lower the signal. In short, it runs like this: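 ABCB1 transcript level measured by TaqMan qRT-PCR against three housekeeping genes after 48 h chemical exposure of differentiated HepaRG cells. Top concentration 100 uM, half-log steps, eight points, 0.5% DMSO vehicle; bidirectional fit relative to DMSO.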

Read-out in assay [12]: growth arrest and DNA damage 45 (GADD45B), GADD45B (gene 4616)
Nature of the assay: LTEA_HepaRG_GADD45B: Life Technologies and Expression Analysis (LTEA) Assay for growth arrest and DNA damage 45 (GADD45B) using HepaRG (AID 2283461). The conditions noted are these: mRNA level, 48 h; actives raise or lower the signal. In short, it runs like this: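 Values are bidirectional concentration-response fits against 0.5% DMSO controls. Underlying data: qRT-PCR mRNA levels in human HepaRG liver cells treated 48 h in serum-free induction medium, eight concentrations topping at 100 uM.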

Read-out in assay [13]: ABC Transporter (ABCC3), ABCC3 (gene 8714)
Nature of the assay: LTEA_HepaRG_ABCC3: Life Technologies and Expression Analysis (LTEA) Assay for ABC Transporter (ABCC3) using HepaRG (AID 2283462). To be noted: mRNA level, 48 h; actives raise or lower the signal. The method, boiled down:
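Differentiated HepaRG liver cells receive test chemicals at eight concentrations (max 100 uM) for 48 h. Expression of ABCC3 is quantified by qRT-PCR against ACTB, GAPDH and POLR2A, and activity is fitted in both directions against the DMSO control.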

Read-out in assay [14]: ABC Transporter (ABCB11), ABCB11 (gene 8647)
Nature of the assay: LTEA_HepaRG_ABCB11: Life Technologies and Expression Analysis (LTEA) Assay for ABC Transporter (ABCB11) using HepaRG (AID 2283463). To be noted: mRNA level, 48 h; actives raise or lower the signal. The method, boiled down:
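ABCB11 transcript levels quantified by TaqMan qRT-PCR against three housekeeping genes after 48 h chemical exposure of HepaRG cultures. Concentrations up to 100 uM in half-log steps, 0.5% DMSO vehicle; both induction and suppression scored.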

Read-out in assay [15]: ABC Transporter (ABCC2), ABCC2 (gene 1244)
The assay can be described thus: LTEA_HepaRG_ABCC2: Life Technologies and Expression Analysis (LTEA) Assay for ABC Transporter (ABCC2) using HepaRG (AID 2283464). The conditions noted are these: mRNA level, 48 h; actives raise or lower the signal. In short, it runs like this: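 Gene expression of ABCC2 was determined by qRT-PCR in HepaRG cells exposed 48 h to chemicals (highest 100 uM, half-log dilutions). Activity was fitted in both directions relative to 0.5% DMSO vehicle.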

Read-out in assay [16]: Broad substrate specificity ATP-binding cassette transporter ABCG2 (Homo sapiens) (UniProt Q9UNQ0)
Nature of the assay: LTEA_HepaRG_ABCG2: Life Technologies and Expression Analysis (LTEA) Assay for ABC Transporter (ABCG2) using HepaRG (AID 2283465). To be noted: mRNA level, 48 h; actives raise or lower the signal. The method, boiled down:
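ABCG2 transcript was quantified by TaqMan qRT-PCR against three housekeeping genes in HepaRG cells. Cells were treated in duplicate for 48 h across an 8-point half-log series up to 100 uM, with 0.5% DMSO vehicle. Gain or loss versus DMSO was fit.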

Read-out in assay [17]: ATP-citrate lyase (ACLY), ACLY (gene 47)
Nature of the assay: LTEA_HepaRG_ACLY: Life Technologies and Expression Analysis (LTEA) Assay for ATP-citrate lyase (ACLY) using HepaRG (AID 2283466). The conditions noted are these: mRNA level, 48 h; actives raise or lower the signal. The method, boiled down:
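ACLY mRNA quantified by qRT-PCR on Fluidigm arrays against three housekeeping genes, after 48 h chemical treatment of HepaRG cells (top concentration 100 uM, half-log steps, 0.5% DMSO vehicle). Up- or down-regulation fitted relative to DMSO.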

Read-out in assay [18]: Peroxisomal acyl-coenzyme A oxidase 1 (ACOX1) gene, ACOX1 (gene 51)
The assay can be described thus: LTEA_HepaRG_ACOX1: Life Technologies and Expression Analysis (LTEA) Assay for Peroxisomal acyl-coenzyme A oxidase 1 (ACOX1) gene using HepaRG (AID 2283467). The conditions noted are these: mRNA level, 48 h; actives raise or lower the signal. The method, boiled down: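 ACOX1 transcript levels were quantified by TaqMan qRT-PCR against three housekeeping genes after 48 h chemical exposure of differentiated human HepaRG cells. Exposure used eight half-log steps topping at 100 uM, 0.5% DMSO vehicle, in duplicate. Bidirectional curve fits were made relative to DMSO.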

Read-out in assay [19]: Cyclin D2 (CCND2), CCND2 (gene 894)
Nature of the assay: LTEA_HepaRG_CCND2: Life Technologies and Expression Analysis (LTEA) Assay for Cyclin D2 (CCND2) using HepaRG (AID 2283449). To be noted: mRNA level, 48 h; actives raise or lower the signal. In short, it runs like this: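 CCND2 transcript levels, quantified by qRT-PCR and normalised to three housekeeping genes, were fitted bidirectionally against 0.5% DMSO. HepaRG cultures were dosed 48 h in duplicate with an 8-point half-log series up to 100 uM.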

The nature of assay [20]: CEETOX_H295R_TESTO: CeeTox H295R High-throughput Steroidogenesis Assay for Testosterone (TESTO) (AID 2283457). To be noted: actives raise or lower the signal. The method, boiled down:
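Testosterone synthesis is assessed in human adrenocortical H295R cells after 48 h of chemical exposure, using HPLC-MS/MS of extracted medium. Activity is fitted in both directions against DMSO control.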

Sequence of Fatty acid synthase (Homo sapiens) (P49327 whole entry, looked up): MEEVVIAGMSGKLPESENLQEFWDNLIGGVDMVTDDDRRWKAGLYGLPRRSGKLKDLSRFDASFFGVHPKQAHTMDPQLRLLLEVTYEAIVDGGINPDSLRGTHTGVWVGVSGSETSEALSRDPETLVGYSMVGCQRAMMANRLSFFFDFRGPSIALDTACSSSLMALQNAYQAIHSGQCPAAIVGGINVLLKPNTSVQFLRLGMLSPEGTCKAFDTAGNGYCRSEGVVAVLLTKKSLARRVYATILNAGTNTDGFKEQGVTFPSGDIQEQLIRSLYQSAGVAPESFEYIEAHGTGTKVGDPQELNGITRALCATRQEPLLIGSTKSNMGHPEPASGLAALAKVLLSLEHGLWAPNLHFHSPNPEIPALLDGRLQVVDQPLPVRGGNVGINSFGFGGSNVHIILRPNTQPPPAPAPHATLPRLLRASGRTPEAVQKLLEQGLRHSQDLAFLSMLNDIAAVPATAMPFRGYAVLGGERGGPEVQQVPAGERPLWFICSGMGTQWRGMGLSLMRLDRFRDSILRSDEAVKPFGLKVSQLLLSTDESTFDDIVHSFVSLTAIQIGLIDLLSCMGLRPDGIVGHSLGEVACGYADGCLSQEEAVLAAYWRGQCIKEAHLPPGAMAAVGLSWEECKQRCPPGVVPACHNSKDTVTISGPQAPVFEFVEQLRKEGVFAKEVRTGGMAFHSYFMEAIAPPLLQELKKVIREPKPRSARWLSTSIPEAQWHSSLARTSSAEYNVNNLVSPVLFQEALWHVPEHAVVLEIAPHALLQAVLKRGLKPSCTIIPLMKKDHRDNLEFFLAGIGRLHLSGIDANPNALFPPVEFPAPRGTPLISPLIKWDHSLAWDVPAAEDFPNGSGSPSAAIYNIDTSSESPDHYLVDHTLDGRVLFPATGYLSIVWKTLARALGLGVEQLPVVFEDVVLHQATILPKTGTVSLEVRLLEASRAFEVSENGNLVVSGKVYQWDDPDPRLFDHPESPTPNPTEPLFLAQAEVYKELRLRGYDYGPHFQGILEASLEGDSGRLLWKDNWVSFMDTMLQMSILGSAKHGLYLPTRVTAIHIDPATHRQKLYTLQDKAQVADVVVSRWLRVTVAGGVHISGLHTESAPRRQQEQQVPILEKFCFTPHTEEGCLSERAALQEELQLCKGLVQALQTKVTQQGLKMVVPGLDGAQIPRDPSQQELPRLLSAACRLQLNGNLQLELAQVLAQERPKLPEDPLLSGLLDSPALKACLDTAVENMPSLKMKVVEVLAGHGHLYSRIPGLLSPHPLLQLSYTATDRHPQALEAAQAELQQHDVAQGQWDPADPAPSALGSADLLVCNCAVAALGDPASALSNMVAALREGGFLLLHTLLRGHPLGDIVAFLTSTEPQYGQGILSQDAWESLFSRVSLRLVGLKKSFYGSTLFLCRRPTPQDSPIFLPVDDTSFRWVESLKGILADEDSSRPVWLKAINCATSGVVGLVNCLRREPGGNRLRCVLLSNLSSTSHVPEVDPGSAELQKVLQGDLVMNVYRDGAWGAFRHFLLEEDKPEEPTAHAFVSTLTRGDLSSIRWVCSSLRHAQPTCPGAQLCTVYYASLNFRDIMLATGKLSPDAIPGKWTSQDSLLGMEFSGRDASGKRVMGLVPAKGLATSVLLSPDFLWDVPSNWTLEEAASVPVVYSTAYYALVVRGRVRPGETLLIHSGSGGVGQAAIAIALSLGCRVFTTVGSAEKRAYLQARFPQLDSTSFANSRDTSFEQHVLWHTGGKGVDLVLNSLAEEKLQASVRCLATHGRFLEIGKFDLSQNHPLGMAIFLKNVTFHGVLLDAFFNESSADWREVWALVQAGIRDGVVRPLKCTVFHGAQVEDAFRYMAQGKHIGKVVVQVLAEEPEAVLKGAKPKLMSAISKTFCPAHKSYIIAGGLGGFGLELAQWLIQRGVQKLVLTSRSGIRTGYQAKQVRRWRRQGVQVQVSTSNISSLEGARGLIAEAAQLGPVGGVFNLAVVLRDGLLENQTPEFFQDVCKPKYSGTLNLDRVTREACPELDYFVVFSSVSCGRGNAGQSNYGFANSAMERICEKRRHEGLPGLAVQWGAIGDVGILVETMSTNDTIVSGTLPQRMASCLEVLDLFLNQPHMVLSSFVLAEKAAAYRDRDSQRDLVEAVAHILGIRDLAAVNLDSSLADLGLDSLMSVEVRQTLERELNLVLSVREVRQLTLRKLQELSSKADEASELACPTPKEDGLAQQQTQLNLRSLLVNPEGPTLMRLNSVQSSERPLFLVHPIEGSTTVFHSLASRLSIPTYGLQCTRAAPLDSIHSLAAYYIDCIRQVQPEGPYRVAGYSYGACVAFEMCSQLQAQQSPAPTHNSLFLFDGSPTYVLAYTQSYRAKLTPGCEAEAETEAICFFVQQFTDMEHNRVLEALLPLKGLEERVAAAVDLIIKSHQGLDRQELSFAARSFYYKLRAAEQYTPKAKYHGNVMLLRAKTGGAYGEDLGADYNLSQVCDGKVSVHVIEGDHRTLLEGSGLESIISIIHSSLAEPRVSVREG
Sequence of Broad substrate specificity ATP-binding cassette transporter ABCG2 (Homo sapiens) (Q9UNQ0 whole entry, looked up): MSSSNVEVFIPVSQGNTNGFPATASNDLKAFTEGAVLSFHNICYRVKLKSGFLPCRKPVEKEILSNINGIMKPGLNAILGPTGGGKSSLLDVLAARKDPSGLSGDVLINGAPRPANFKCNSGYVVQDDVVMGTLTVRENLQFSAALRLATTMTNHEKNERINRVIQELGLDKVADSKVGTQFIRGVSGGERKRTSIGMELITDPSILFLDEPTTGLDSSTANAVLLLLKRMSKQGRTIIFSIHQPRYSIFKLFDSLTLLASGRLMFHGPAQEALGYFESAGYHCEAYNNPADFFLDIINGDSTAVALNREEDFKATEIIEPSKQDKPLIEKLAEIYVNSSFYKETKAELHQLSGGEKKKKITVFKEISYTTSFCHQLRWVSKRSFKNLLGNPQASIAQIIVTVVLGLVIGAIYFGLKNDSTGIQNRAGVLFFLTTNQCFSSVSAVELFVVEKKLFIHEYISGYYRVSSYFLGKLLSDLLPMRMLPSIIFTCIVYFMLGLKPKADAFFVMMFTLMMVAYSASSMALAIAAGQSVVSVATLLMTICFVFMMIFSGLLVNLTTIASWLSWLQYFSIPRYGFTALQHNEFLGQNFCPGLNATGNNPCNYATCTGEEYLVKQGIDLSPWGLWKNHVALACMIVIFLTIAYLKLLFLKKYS

As a reminder, the AC50 is the midpoint of the concentration-response curve, whichever way the signal moves. Regarding `CCCOCC(=Nc1ccc(Cl)cc1C(F)(F)F)n1ccnc1`, the AC50 in assay [1] was 50 µM (active); in [4], 37.6 µM (active); in assay [5] it was 73 µM (active); in assay [6], 12.8 µM (active); in assay [7], 50 µM (active); in assay [8], 50 µM (active). Besides, the AC50 in assay [10] was 40 µM (active); in assay [11] it was 80.5 µM (active); in [12] it was 92 µM (active); in assay [14] it was 17.6 µM (active); in assay [15] it was 78.4 µM (active); in assay [16], 15.8 µM (active). The AC50 was 88.6 µM (active) in assay [17] and 72.2 µM (active) in [18]. Further, the call in assay [2], in assay [3], in [9] and in assay [13] was inactive.
Turning to `CCCCOC(=O)c1ccccc1C(=O)O`, the outcome in assay [1], in [19], in assay [2], in [3], in [4] and in assay [5] was inactive. The call in assay [7], in [8], in [9], in assay [10], in [11] and in assay [12] was inactive. Moreover, the molecule was called inactive in [14], in assay [15], in assay [16], in assay [17] and in assay [18]. In assay [6], the AC50 is 36.1 µM (active).
On to `CCCSP(=O)(OCC)SCCC`, for which the molecule was classed as inactive in assay [1], in [2], in assay [3], in assay [4], in assay [5] and in assay [7]. The result in [8], in assay [20], in assay [9], in assay [10], in assay [11] and in [12] was inactive. Also, the outcome in assay [13], in assay [14], in assay [16], in [17] and in assay [18] was inactive. Further, the AC50 in assay [6] is 40.8 µM (active); in [15], 20.3 µM (active).
